This note sets out measurements from PubChem BioAssay (Tox21).

The nature of experiment [1]: qHTS assay to identify small molecule antagonists of the thyroid receptor (TR) signaling pathway - cell viability counter screen (AID 743064). Further: nearly all actives have a fitted effect of over 50% in size. Put shortly: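 GH3.TRE-Luc rat pituitary cells carrying a TRE-luciferase reporter were treated with compound plus 1 nM T3 (final) for 23.5 h at 37 °C. Viability was then read in the same wells by CellTiter-Fluor fluorescence after a further 30 min.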

In experiment [2] the test system is thyroid hormone receptor (rat, GH3 cells). In words: qHTS assay to identify small molecule agonists of the thyroid receptor (TR) signaling pathway (AID 743066; calls by dose curve).
Experiment [3] has as its target Estrogen receptor (Homo sapiens) (UniProt P03372). Briefly: qHTS assay to identify small molecule antagonists of the estrogen receptor alpha (ER-alpha) signaling pathway (AID 743069; active means well fitted curve in the direction sought with a large enough effect in the signal ratio in the repeat runs, not every such curve was filed as active; the % refers to the signal ratio). A digest of the protocol: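 Fluorescence intensity from a beta-lactamase FRET substrate served as the read-out. Cells: HEK293 with stably integrated ER-alpha-UAS-bla reporter. Agonist 17beta-estradiol was co-added with compounds; incubation 18 hr at 37C, substrate 2 hr at room temperature.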

A short description of experiment [4]: qHTS assay to identify small molecule antagonists of the estrogen receptor alpha (ER-alpha) signaling pathway - cell viability counter screen (AID 743074; calls by dose curve; further: nearly all actives have a fitted effect of over 45% in size).
In experiment [5] the target is Estrogen receptor (Homo sapiens) (UniProt P03372). Briefly: qHTS assay to identify small molecule agonists of the estrogen receptor alpha (ER-alpha) signaling pathway (AID 743075; calls by dose curve).
Experiment [6] has the same target. In words: qHTS assay to identify small molecule agonists of the estrogen receptor alpha (ER-alpha) signaling pathway using the BG1 cell line (AID 743079). Further: nearly all actives have a fitted effect of over 20% in size.
The nature of experiment [7]: qHTS assay to identify small molecule antagonists of the estrogen receptor alpha (ER-alpha) signaling pathway using the BG1 cell line (AID 743080; calls by dose curve;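 further: BG1 cells stimulated with 17beta-estradiol alongside compound; series mostly up to about 70 µM; nearly all actives have a fitted effect of over 25% in size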). A digest of the protocol:
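Luminescence from a 4×ERE-luciferase reporter in BG1-Luc-4E2 cells served as read-out. Cells, pre-cultured 5 days in stripped-serum phenol-red-free medium, were exposed to compound with 17beta-estradiol co-stimulation for 21.5 h at 37 C.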

Experiment [8] in a line: qHTS assay to identify small molecule antagonists of the estrogen receptor alpha (ER-alpha) signaling pathway using the BG1 cell line - cell viability counter screen (AID 743081).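 Further: compound given together with 17beta-estradiol as the ER stimulus; series mostly up to about 70 µM; nearly all actives have a fitted effect of over 45% in size.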
A further experiment has as its target Aromatase (Homo sapiens) (UniProt P11511). Briefly: qHTS assay to identify aromatase inhibitors (AID 743083). Further: series mostly up to about 70 µM; nearly all actives have a fitted effect of over 55% in size.
Experiment [9] in a line: qHTS assay to identify aromatase inhibitors - cell viability counter screen (AID 743084).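 Further: cells stimulated with testosterone during compound exposure; nearly all actives have a fitted effect of over 55% in size.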
Experiment [10] deals with Aryl hydrocarbon receptor (Homo sapiens) (UniProt P35869). In words: qHTS assay to identify small molecule that activate the aryl hydrocarbon receptor (AhR) signaling pathway (AID 743085).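 Further: HG2L7.5c1 human HepG2 liver cells with stably integrated DRE-driven firefly reporter; series mostly up to about 70 µM; nearly all actives have a fitted effect of over 15% in size.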 A digest of the protocol: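 HepG2 cells (HG2L7.5c1) stably carrying a firefly luciferase reporter driven by 20 dioxin responsive elements were exposed to compound for 24 h at 37C after a 5 h settling period; luminescence rise (ONE-Glo) indicated activation.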

Experiment [11] in a line: qHTS assay to identify small molecule that activate the aryl hydrocarbon receptor (AhR) signaling pathway - cell viability counter screen (AID 743086). Further: series mostly up to about 70 µM; nearly all actives have a fitted effect of over 45% in size. A digest of the protocol: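 Cytotoxicity counter screen: CellTiter-Fluor signal (30 min, 37 C) in 4000 HepG2 cells/well carrying the DRE-luciferase reporter, following 24 h compound exposure at 37 C.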
Experiment [12] has as its target Peroxisome proliferator-activated receptor gamma (Homo sapiens) (UniProt P37231). Briefly: qHTS assay to identify small molecule agonists of the peroxisome proliferator-activated receptor gamma (PPARg) signaling pathway (AID 743094; active means well fitted activation curve with a large enough effect in the signal ratio in the repeat runs, not every such curve was filed as active; the % refers to the signal ratio). Put shortly: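 Cells from the PPARg UAS-bla HEK293H line are plated and incubated 5 h at 37C. Compounds in DMSO are pinned in and left 17 h at 37C. LiveBLAzer B/G substrate is then added for 1 h at room temperature before fluorescence is measured.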

Experiment [13] in a line: qHTS assay to identify small molecule antagonists of the peroxisome proliferator-activated receptor gamma (PPARg) signaling pathway - cell viability counter screen (AID 743194). Further: nearly all actives have a fitted effect of over 55% in size. A digest of the protocol:
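Viability was measured as CellTiter-Glo luminescence in GeneBLAzer PPARg UAS-bla HEK293H cells. These cells had been exposed 17 h at 37 C to compounds together with rosiglitazone at 50 nM final, with the beta-lactamase readout taken in the same wells.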

Experiment [14] is described as follows: qHTS assay for small molecule agonists of the antioxidant response element (ARE) signaling pathway - cell viability counter screen (AID 743203; calls by dose curve; further: nearly all actives have a fitted effect of over 55% in size). Put shortly:
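Cytotoxicity was tested in parallel with the ARE reporter screen. ARE-bla HepG2 cells were exposed to compounds for 16 hrs, and viability was taken from CellTiter-Glo luminescence.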

Experiment [15] is described as follows: qHTS assay for small molecule activators of the heat shock response signaling pathway - cell viability counter screen (AID 743209). Further: nearly all actives have a fitted effect of over 50% in size. A digest of the protocol:
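Cytotoxicity counter screen run in parallel with the HSE beta-lactamase reporter, using the same wells. HeLa HSE-bla cells received compound for 5 h at 37 C; ATP-based CellTiter-Glo luminescence was measured after 30 min at room temperature.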

Experiment [16] has as its target Peroxisome proliferator-activated receptor gamma (Homo sapiens) (UniProt P37231). In words: qHTS assay to identify small molecule antagonists of the peroxisome proliferator-activated receptor gamma (PPARg) signaling pathway (AID 743191; calls by dose curve; further: series mostly up to about 63 µM; nearly all actives have a fitted effect of over 30% in size). A digest of the protocol: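 Beta-lactamase reporter under UAS control in HEK293H PPARg-bla cells; compound treatment 17 h at 37C. Read-out: fluorescence intensity after 1 h room-temperature incubation with LiveBLAzer B/G FRET substrate.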

A short description of experiment [17]: qHTS assay for small molecule agonists of the antioxidant response element (ARE) signaling pathway (AID 743202; active means well fitted activation curve with a large enough effect in the signal ratio in the repeat runs, not every such curve was filed as active; the % refers to the signal ratio; further: potency means the concentration at half of the fitted maximal effect). A digest of the protocol:
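Beta-lactamase reporter activity, read as fluorescence intensity, reflects ARE/Nrf2 pathway induction in HepG2 cells after 16 h compound exposure at 37 C; substrate loading was 2 h at room temperature.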

A short description of experiment [18]: qHTS assay for small molecule activators of the heat shock response signaling pathway (AID 743210; active means well fitted activation curve with a large enough effect in the signal ratio in the repeat runs, with a control signal flat, not every such curve was filed as active; the % refers to the signal ratio;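 further: HeLa cells with beta-lactamase reporter driven by heat shock elements; series mostly up to about 63 µM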). Put shortly:
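Fluorescence from a cleaved B/G FRET substrate (2.5 h, room temp) reports HSE-driven beta-lactamase in HeLa cells treated 5 h at 37 C with DMSO-dissolved compounds.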

Experiment [19] can be described thus: qHTS assay to identify small molecule antagonists of the thyroid receptor (TR) signaling pathway (AID 743065). A digest of the protocol:
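Antagonism measured as loss of luciferase signal in GH3 cells stably carrying a TRE-luciferase reporter, co-treated with compound and T3 (1 nM final) for 23.5 h at 37 C. Viability was read in the same well by CellTiter-Fluor.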

Each structure is given as a SMILES string. Results filed as inconclusive are left out. Activity calls are given as the source filed them. Unless noted, the call rests on the fitted dose curve; in most records, active means well fitted curve in the direction sought with a large enough effect in the repeat runs; inconclusive means weak or mixed curves; inactive means no such curve, though single readings can be large; an effect the other way counts as inactive or inconclusive.

Chain of Peroxisome proliferator-activated receptor gamma (Homo sapiens) (P37231 whole entry, looked up): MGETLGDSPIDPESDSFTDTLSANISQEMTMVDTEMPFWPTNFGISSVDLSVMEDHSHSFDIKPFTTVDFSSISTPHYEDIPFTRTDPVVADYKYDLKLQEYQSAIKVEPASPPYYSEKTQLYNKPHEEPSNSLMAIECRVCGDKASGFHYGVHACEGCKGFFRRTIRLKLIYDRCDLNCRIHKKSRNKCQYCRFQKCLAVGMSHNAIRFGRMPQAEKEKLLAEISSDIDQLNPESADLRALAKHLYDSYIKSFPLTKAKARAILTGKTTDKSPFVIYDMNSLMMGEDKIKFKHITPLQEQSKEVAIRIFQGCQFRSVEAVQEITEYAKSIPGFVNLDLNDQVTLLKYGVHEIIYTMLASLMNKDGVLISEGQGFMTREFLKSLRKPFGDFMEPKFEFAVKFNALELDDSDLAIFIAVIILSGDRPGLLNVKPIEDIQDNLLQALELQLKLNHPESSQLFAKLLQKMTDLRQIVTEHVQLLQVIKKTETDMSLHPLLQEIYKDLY
Chain of Estrogen receptor (Homo sapiens) (P03372 whole entry, looked up): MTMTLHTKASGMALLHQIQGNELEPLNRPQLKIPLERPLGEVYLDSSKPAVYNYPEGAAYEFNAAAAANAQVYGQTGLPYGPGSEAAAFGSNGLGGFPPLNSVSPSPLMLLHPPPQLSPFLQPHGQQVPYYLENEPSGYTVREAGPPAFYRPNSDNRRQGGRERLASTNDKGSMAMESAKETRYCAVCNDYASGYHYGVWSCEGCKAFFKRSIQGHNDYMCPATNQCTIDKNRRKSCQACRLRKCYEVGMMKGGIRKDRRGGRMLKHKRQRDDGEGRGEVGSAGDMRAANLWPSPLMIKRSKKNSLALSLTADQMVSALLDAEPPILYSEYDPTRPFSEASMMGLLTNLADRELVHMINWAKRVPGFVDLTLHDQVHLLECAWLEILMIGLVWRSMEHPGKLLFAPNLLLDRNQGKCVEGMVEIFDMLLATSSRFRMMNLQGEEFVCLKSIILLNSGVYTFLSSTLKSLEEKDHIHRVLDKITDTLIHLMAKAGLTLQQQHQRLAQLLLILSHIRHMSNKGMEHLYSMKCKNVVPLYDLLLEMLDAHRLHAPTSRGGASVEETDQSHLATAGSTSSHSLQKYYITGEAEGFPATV
Chain of Aromatase (Homo sapiens) (P11511 whole entry, looked up): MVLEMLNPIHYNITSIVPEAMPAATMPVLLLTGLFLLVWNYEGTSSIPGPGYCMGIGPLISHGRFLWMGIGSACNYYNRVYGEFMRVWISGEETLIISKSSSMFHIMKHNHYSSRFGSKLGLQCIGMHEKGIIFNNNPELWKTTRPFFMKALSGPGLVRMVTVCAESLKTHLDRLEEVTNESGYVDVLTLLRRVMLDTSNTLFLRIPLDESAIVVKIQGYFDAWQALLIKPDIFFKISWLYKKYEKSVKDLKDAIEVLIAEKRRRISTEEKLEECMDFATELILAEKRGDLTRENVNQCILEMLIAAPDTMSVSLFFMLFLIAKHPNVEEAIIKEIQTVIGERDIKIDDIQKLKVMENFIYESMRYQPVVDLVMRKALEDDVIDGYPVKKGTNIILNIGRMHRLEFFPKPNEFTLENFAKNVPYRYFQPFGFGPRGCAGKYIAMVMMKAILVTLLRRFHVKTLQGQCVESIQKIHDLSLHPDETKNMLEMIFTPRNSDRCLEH
Chain of Aryl hydrocarbon receptor (Homo sapiens) (P35869 whole entry, looked up): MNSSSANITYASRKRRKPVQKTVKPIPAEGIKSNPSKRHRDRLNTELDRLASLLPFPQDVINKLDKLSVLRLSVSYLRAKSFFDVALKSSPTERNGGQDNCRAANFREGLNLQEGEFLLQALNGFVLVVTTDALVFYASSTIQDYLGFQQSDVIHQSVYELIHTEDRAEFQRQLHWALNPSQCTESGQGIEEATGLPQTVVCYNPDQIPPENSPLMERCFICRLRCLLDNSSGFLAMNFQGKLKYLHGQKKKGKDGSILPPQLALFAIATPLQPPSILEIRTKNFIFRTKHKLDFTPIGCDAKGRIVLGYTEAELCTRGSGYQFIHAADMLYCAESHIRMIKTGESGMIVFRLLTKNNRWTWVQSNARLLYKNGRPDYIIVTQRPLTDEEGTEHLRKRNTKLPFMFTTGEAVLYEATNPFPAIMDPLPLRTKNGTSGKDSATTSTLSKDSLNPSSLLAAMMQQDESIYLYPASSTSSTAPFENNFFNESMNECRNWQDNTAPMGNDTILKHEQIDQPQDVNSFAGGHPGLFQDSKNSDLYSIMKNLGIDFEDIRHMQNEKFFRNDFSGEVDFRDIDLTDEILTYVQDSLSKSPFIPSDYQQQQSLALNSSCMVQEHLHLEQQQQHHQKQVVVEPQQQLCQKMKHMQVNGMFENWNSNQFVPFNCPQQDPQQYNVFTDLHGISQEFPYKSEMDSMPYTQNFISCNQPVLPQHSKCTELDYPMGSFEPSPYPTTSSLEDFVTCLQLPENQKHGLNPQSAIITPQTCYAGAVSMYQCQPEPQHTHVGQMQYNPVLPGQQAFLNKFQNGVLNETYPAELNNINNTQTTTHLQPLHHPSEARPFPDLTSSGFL

For the compound `C=CCCCCCCCCC(=O)OCCCC`, the Potency result in experiment [1], in [5], in [6], in [8], in experiment [9] and in experiment [10] was “inactive” in each case. Further, the Potency result in experiment [11], in [12] and in experiment [15] was “inactive” each time. For the same compound, the call (in experiment [2]; in [3]; in [4]; in experiment [7]; in the experiment with Aromatase (Homo sapiens); in experiment [13]) was inactive. For the same compound, in [14], the outcome was inactive.
Take `CCCCCCCCCCCCCCCCCC#N`: the Potency result in experiment [1], in [5], in experiment [6], in experiment [9], in experiment [10] and in experiment [11] was “inactive” in each case. In addition, the Potency entry in [12], in experiment [17] and in [15] was “inactive” each time. For the same compound, the outcome (in [2]; in experiment [3]; in [4]; in experiment [7]; with Aromatase (Homo sapiens); in experiment [16]) was inactive. Besides, the compound was classed as inactive in experiment [13], in experiment [14] and in experiment [18].
Consider `C=C(C)[C@@H]1CC=C(C)C(=O)C1`, for which the Potency result in [1], in [19], in experiment [8], in experiment [9], in [10] and in experiment [11] was “inactive” throughout. The Potency entry in [12], in experiment [17] and in experiment [15] was “inactive” each time. Besides, the compound was called inactive (in experiment [2]; in experiment [4]; with Aromatase (Homo sapiens); in experiment [14]; in experiment [18]).
Consider `CC(C)OC(=O)OCOP(=O)(CO[C@H](C)Cn1cnc2c(N)ncnc21)OCOC(=O)OC(C)C`, for which the Potency entry in experiment [1], in [5], in experiment [6], in experiment [8], in experiment [9] and in experiment [10] was “inactive” throughout. Moreover, the Potency entry in [11], in [12] and in [15] was “inactive” in each case. For the same compound, the outcome in experiment [2], in [3], in experiment [4], in experiment [7], in [13] and in [14] was inactive. Further, the result in [18] was inactive. Also, the Potency in experiment [17] was 11.9 µM (active).
Regarding `c1ccc2c(CC3=NCCN3)cccc2c1`, the Potency result in experiment [1], in [19], in experiment [8], in [9], in experiment [11] and in [12] was “inactive” each time. Further, the Potency result in [17] and in experiment [15] was “inactive” in each case. In addition, the outcome (in [2]; in experiment [4]; with Aromatase (Homo sapiens); in [16]; in experiment [13]; in experiment [14]) was inactive. In [18], the outcome was inactive.
Take `O=C(O)CNC(=O)CNC(=O)CNC(=O)CSC(=O)c1ccccc1`: the Potency entry in experiment [1], in experiment [5], in [6], in [8], in [9] and in experiment [10] was “inactive” each time. Also, the Potency entry in experiment [11], in experiment [12], in experiment [17] and in experiment [15] was “inactive” throughout. Further, the compound was called inactive (in experiment [2]; in experiment [3]; in [4]; with Aromatase (Homo sapiens); in [16]; in [13]). The compound was classed as inactive in [14] and in experiment [18].
With `CC(Oc1cc(Cl)ccc1Cl)C(=O)O` (configuration not stated), the Potency entry in experiment [1], in experiment [19], in experiment [8], in experiment [10], in experiment [11] and in experiment [12] was “inactive” throughout. In addition, the Potency result in experiment [15] is “inactive”. Also, the compound was classed as inactive (in experiment [2]; in [4]; with Aromatase (Homo sapiens); in [13]; in experiment [14]; in experiment [18]).
Take `Cc1ccc(C)c([N+](=O)[O-])c1`: the Potency result in experiment [1], in experiment [19], in experiment [8], in experiment [9], in experiment [10] and in experiment [11] was “inactive” each time. The Potency entry in experiment [12] and in experiment [15] was “inactive” throughout. The compound was classed as inactive (in [2]; in experiment [4]; in the experiment with Aromatase (Homo sapiens); in experiment [13]; in experiment [14]; in [18]).
In the case of `CCCCOC(=O)C(C)O` (configuration not stated), the Potency entry in [1], in experiment [5], in experiment [6], in experiment [8], in [9] and in experiment [10] was “inactive” throughout. For the same compound, the Potency result in experiment [11], in experiment [12], in [17] and in [15] was “inactive” in each case. Also, the compound was called inactive (in experiment [2]; in experiment [3]; in experiment [4]; in experiment [7]; with Aromatase (Homo sapiens); in experiment [14]). Also, the compound was called inactive in experiment [18].
